Measurements: the supplement of paper PMC7411054
Structures can show the parent of a compound that is named as a salt.

Legend:
Test in all cases: phenotypically active (imaging signature differs from DMSO and reproducible) at any of 0.3-9 uM (binary (1 = active, 0 = inactive)); higher = active
Conditions in all cases: treatment time: 24 h
[1] = tested on: A549-ACTB-RAB5A
Outline: (§1)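 Phenotypic activity depended on meeting both a deviation and a reproducibility criterion. The fifteen gene-edited A549, HepG2 and WPMY1 reporter lines were treated at 0.3, 1, 3 or 9 µM for 24 h, four wells each, then imaged live with features normalised to solvent control wells. Deviation required ≥3 of 4 wells past the 95th percentile of control Euclidean distances, and reproducibility a median replicate Pearson correlation above the 95th percentile of non-replicates.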

[2] = tested on: A549-CANX-COX4
Outline: as §1

[3] = tested on: A549-GM130-SQSTM1
Outline: as §1

[4] = tested on: A549-TP53BP1-CLTA
Outline: as §1

[5] = tested on: A549-TUBA1B-RELA
Outline: as §1

[6] = tested on: HepG2-ACTB-RAB5A
Outline: as §1

[7] = tested on: HepG2-CANX-COX4
Outline: as §1

[8] = tested on: HepG2-GM130-SQSTM1
Outline: as §1

[9] = tested on: HepG2-TP53BP1-CLTA
Outline: as §1

[10] = tested on: HepG2-TUBA1B-RELA
Outline: as §1

[11] = tested on: WPMY1-ACTB-RAB5A
Outline: as §1

[12] = tested on: WPMY1-CANX-COX4
Outline: as §1

[13] = tested on: WPMY1-GM130-SQSTM1
Outline: as §1

[14] = tested on: WPMY1-TP53BP1-CLTA
Outline: as §1

[15] = tested on: WPMY1-TUBA1B-RELA
Outline: as §1

Measured: phenotypically active

CCCC(C)C1(CC)C(=O)N=C(S)NC1=O (stereo not given) [thiopental]
inactive: [1] 0 | [2] 0 | [3] 0 | [4] 0 | [5] 0 | [6] 0 | [7] 0 | [8] 0 | [9] 0 | [10] 0 | [11] 0 | [12] 0 | [13] 0 | [14] 0 | [15] 0

C/C(O)=C(/C#N)C(=O)Nc1cc(Br)ccc1Br
inactive: [1] 0 | [2] 0 | [3] 0 | [4] 0 | [5] 0 | [6] 0 | [7] 0 | [8] 0 | [9] 0 | [10] 0 | [11] 0 | [12] 0 | [13] 0 | [14] 0 | [15] 0

C[N+]1([O-])[C@@H]2C[C@@H](OC(=O)[C@H](CO)c3ccccc3)C[C@H]1[C@@H]1O[C@@H]12 (stereo not given in full) [Genoscopolamine HBr]
inactive: [1] 0 | [2] 0 | [3] 0 | [4] 0 | [5] 0 | [6] 0 | [7] 0 | [8] 0 | [9] 0 | [10] 0 | [11] 0 | [12] 0 | [13] 0 | [14] 0 | [15] 0

CNC(=O)Oc1ccc2c(c1)[C@]1(C)CCN(C)[C@@H]1N2C [Eserine sulfate, physostigmine sulfate]
inactive: [1] 0 | [2] 0 | [3] 0 | [4] 0 | [5] 0 | [6] 0 | [7] 0 | [8] 0 | [9] 0 | [10] 0 | [11] 0 | [12] 0 | [13] 0 | [14] 0 | [15] 0

N#CC(O[C@@H]1O[C@H](CO[C@@H]2O[C@H](CO)[C@@H](O)[C@H](O)[C@H]2O)[C@@H](O)[C@H](O)[C@H]1O)c1ccccc1 (stereo not given in full) [Amygdalin]
inactive: [1] 0 | [2] 0 | [3] 0 | [4] 0 | [5] 0 | [6] 0 | [7] 0 | [8] 0 | [9] 0 | [10] 0 | [11] 0 | [12] 0 | [13] 0 | [14] 0 | [15] 0

COc1ccc2c(c1O)-c1c(OC)c(OC)cc3c1[C@H](C2)N(C)CC3 [Isocorydine (+)]
inactive: [1] 0 | [2] 0 | [3] 0 | [4] 0 | [5] 0 | [6] 0 | [7] 0 | [8] 0 | [9] 0 | [10] 0 | [11] 0 | [12] 0 | [13] 0 | [14] 0 | [15] 0
